Screens as filed in PubChem BioAssay.
Sampled rows, rich in hits. Any-hit rate of the full collection: about 4.1%.
DAX1 inh-1 – inhibitors of human orphan nuclear receptor DAX1 (NR0B1); P51843; HEK293 Gal4-DAX1 luciferase reporter, luminescence; inhibition, % at 6.75 µM; 0.99% of 340,000 active; AID 504766;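 active means inhibition above the mean over all tested compounds plus 3 SD, cut at about 4.2% in these data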;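 further: 0% = DAX1-transfected cells with DMSO and 100% = empty-vector control cells with DMSO; inhibition shows as a rise in luminescence from relieved DAX1 repression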
Target sequence (P51843 207-470 limits assumed): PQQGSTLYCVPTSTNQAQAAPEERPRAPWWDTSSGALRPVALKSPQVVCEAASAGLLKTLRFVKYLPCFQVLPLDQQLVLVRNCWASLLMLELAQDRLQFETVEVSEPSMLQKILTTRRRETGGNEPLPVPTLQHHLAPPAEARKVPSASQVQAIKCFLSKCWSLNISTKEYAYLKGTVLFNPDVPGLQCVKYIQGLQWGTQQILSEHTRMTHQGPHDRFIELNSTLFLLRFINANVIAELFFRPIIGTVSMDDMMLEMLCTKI
ssDAF-12 act – S. stercoralis DAF-12 activation, primary screen; HEK293 ssDAF-12/GRIP1 lit1-tk-luc reporter, luminescence; % of 3 µM dafachronic acid response; activation, % at 6.8 µM; 1% of 370,000 active;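 active means activation above the mean over all tested compounds plus 3 SD, cut at about 0.9% in these data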;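 further: 0% = DMSO-only wells and 100% = 3 µM delta7-dafachronic acid wells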
hgDAF12 agonist – activates the H. glycines DAF-12 receptor ligand-binding domain. HEK293 GAL4-hgDAF12 UAS-luciferase reporter, agonist luminescence; normalized to butyrate control. activation, % at 6.8 µM. 1.8% of 370,000 active. AID 687014;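 active means activation above a cutoff set at the mean of all screened compounds plus 3 SD, cut at about 10% in these data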;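 further: 0% = DMSO wells and 100% = sodium butyrate wells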
hcDAF12 agonist – activates DAF-12 receptor from parasite H. contortus | HEK293 hcDAF-12 lit1-tk-luc reporter, luminescence; 0% DMSO, 100% Δ7-dafachronic acid | activation, % at 6.8 µM | 1.4% of 370,000 active;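 active means activation above the mean of all tested compounds plus 3 SD, cut at about 5.5% in these data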;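 further: 100% = response to 3 µM Δ7-dafachronic acid high control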
DAX1 inh-2 – DAX1 (NR0B1) inhibition, primary screen; HEK293T StAR-luciferase reporter, SF-1/DAX-1 repression relief; inhibition, % at 6.8 µM; 1.1% of 370,000 active; AID 652010;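 active means inhibition above the mean over all tested compounds plus 3 SD, cut at about 3.6% in these data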;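 further: 0% = DAX-1 cells with DMSO and 100% = cells lacking DAX-1 with DMSO; higher inhibition means more luminescence from relief of DAX-1 repression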
DAX1 conf – NR0B1 (human) inhibition, confirmation; shares compounds with DAX1 inh-2; HEK293T StAR-promoter luciferase reporter, SF-1/DAX-1 repression; inhibition, % at 6.8 µM; 87% of 2,400 active; AID 652134;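 active means inhibition above the average of every tested compound plus 3 SD, cut at about 3.8% in these data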;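 further: 0% = DAX-1 cells with DMSO and 100% = no DAX-1 control cells with DMSO; active compounds raise luminescence by relieving repression of the StAR reporter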
SF1 mutant ctr – counter-screen for DAX1 inhibitors: nonselective inhibitors with SF-1 AF2 mutant | shares compounds with DAX1 inh-2 | HEK293 StAR-luciferase, luminescence | inhibition, % at 6.8 µM | 78% of 2,400 active | AID 652136;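 active means inhibition above the mean of all tested compounds plus 3 SD, cut at about 3% in these data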;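 further: 0% = DAX-1 transfected cells with DMSO and 100% = cells without DAX-1 with DMSO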
* marks the source's active call; other numbers are inactive results; nt = no result given.

SMILES	DAX1 inh-1	ssDAF-12 act	hgDAF12 agonist	hcDAF12 agonist	DAX1 inh-2	others
Cc1cc(C)cc(NC(=O)OC2CC3CC2[C@H]2CCCCN2[C@H]3Cc2ccccc2)c1 (stereo partly drawn)	nt	0	2	0	0
CCOc1ccc(S(=O)(=O)N2CC(=O)Nc3ccccc32)cc1C#N	4.3*	-1	2	-1	0
NC(=O)c1ccccc1N/C=C/C(=O)c1ccc(F)cc1	1	0	11*	4	5.2*	DAX1 conf=9.7*;SF1 mutant ctr=6.4*
CCOc1ccc(NC(=O)NC2CCCCCCC2)cc1	3	0	12*	5	9.8*	DAX1 conf=9.0*;SF1 mutant ctr=4.0*
CC(=O)Nc1nc(-c2ccc(-c3ccccc3)cc2)cs1	2	-1	4	1	4.5*	DAX1 conf=5.9*;SF1 mutant ctr=4.5*
Cn1c(SCC(=O)NC2CC2)nnc1-c1ccc(Cl)cc1	1	-1	3	1	-1
CC(=Nc1ccccc1)C1=C(O)C(Cc2ccc(O)cc2)NC1=O (stereo not drawn)	1	-1	-1	-1	0
Cc1ccnc2nc(C(=O)Nc3ccc4c(c3)OCO4)nn12	1	0	9	3	4.6*	DAX1 conf=8.9*;SF1 mutant ctr=5.2*
CN(C)c1ccc(NC(=O)c2cnsn2)cc1	-1	0	10	3	6.3*	DAX1 conf=7.4*;SF1 mutant ctr=2
COc1cccc(N2C(C(C)=O)=NN(c3ccccc3)C2c2ccc(N3CCOCC3)cc2)c1 (stereo not drawn)	1	1	11*	1	1
COc1ccc(-c2ccc(C(=O)Nc3ccc(NC(C)=O)cc3)c3occc23)c(C)c1	nt	-1	1	0	-1
COc1cccc(CC(=O)N(Cc2ccccc2)c2ccccc2C(=O)Nc2cc(OC)ccc2OC)c1	nt	-2	0	-2	0
COc1ccc(-n2c(=O)c3c4c(sc3n(CC(=O)NCC3CCCO3)c2=O)CN(C(C)=O)CC4)cc1OC (stereo not drawn)	0	0	-3	-1	0
CCOC(=O)Nc1ccc(N2CCOCC2)c(S(=O)(=O)Nc2ccc(Cl)cc2)c1	nt	-2	-2	-1	-2
CC(=O)Nc1nc2cc3c(cc2s1)OCCO3	1	1.3*	11*	3	5.8*	DAX1 conf=12*;SF1 mutant ctr=6.0*
O=C(NCCc1cccc(Cl)c1)c1ccc2c(c1)OCO2	-1	1	10	5.6*	11*	DAX1 conf=13*;SF1 mutant ctr=6.8*
Cc1ccc(Cn2cc(CN3[C@@H](CC(C)C)COc4cc(Br)ccc4S3(=O)=O)nn2)cc1	nt	-1	6	0	0
Cc1ccc(OCCn2cccn2)c(C)c1	0	-2	-1	-2	0
COc1cccc(NC(=O)[C@H](NC(=O)[C@@H]2Cc3ccccc3CN2)c2ccccc2)c1	0	0	6	3	4.9*	DAX1 conf=4.1*;SF1 mutant ctr=3
COC(=O)CSc1nc2cc(C)ccc2cc1C#N	4.4*	1.2*	12*	5	5.0*	DAX1 conf=18*;SF1 mutant ctr=9.3*
CCN1CCN(c2ccc(NC(=O)c3ccc4c(c3)OCCO4)cc2C)CC1	3	0	11*	4	7.9*	DAX1 conf=11*;SF1 mutant ctr=5.2*
COc1cc(Cl)ccc1OCc1cc(C(=O)N2C[C@H]3CC[C@H]2C3)no1	3	0	8	2	5.5*	DAX1 conf=4.7*;SF1 mutant ctr=4.0*
N/C(=N\OC(=O)CSc1ccccc1)c1ccccn1	2	0	10	1	7.0*	DAX1 conf=5.3*;SF1 mutant ctr=4.7*
Cc1cccc(CN2CCCC(C(=O)Nc3ccc(-c4cscn4)cc3)C2)c1 (stereo not drawn)	0	-1	2	-3	4.6*	DAX1 conf=3;SF1 mutant ctr=-1
COc1cccc(-c2cc(C(=O)N3CCc4ccccc4C3)no2)c1	1	-1	3	1	0
SMILES	DAX1 inh-1	ssDAF-12 act	hgDAF12 agonist	hcDAF12 agonist	DAX1 inh-2	others
CCOc1ccc(C(=O)O/N=C(\N)c2ccccn2)cc1OCC	1	0	12*	2	6.3*	DAX1 conf=3;SF1 mutant ctr=4.5*
O=C(Nc1cccc([N+](=O)[O-])c1)NC1CCCCCCC1	1	-1	5	4	5.5*	DAX1 conf=4.6*;SF1 mutant ctr=4.3*
COc1ccccc1NS(=O)(=O)c1cc(NC(=O)COc2ccccc2F)ccc1N1CCOCC1	-2	-1	2	-1	-2
NS(=O)(=O)c1cc(C(=O)OCC(=O)Nc2ccc(Cl)cc2[N+](=O)[O-])ccc1Cl	2	-1	2	3	0
COC(=O)c1c(NC(=O)c2ccccc2)sc(C(=O)c2ccccc2)c1C	1	0	2	1	1
CCOC(=O)CN1CCCc2nc(-c3ccc(OC)cc3)ccc21	nt	-1	2	3	0
COC(=O)C1CN(CCc2ccccc2)CCS(=O)(=O)N1Cc1ccc(Cl)cc1 (stereo not drawn)	nt	-1	2	-1	0
COc1cc(NC(=O)C/C(C)=N/NC(=O)c2cccc(O)c2)c(OC)cc1Cl	3	0	12*	6.1*	1
CC1(C(=O)NCc2ccc3c(c2)OCO3)CCN1C(=O)Cc1ccc(Cl)cc1Cl (stereo not drawn)	nt	-1	0	1	-3
CCN(CC)S(=O)(=O)c1ccc(C(=O)NCC2(N3CCOCC3)CCCCC2)cc1	0	-1	0	0	4.6*	DAX1 conf=3;SF1 mutant ctr=2
O=C(Nc1ccc(Cl)cc1)Nc1ccccc1C(=O)O	-2	0	10	4	5.3*	DAX1 conf=9.0*;SF1 mutant ctr=4.0*
C/C(CC(=O)Nc1ccc(N(C)C)cc1)=N\NC(=O)c1ccc(F)cc1	4	0	9	2	1
O=C1NC[C@H](CCCCN2CCN(CCc3ccccc3)C(=O)C2=O)N(CCc2ccccc2)C1=O	nt	0	-4	-1	0
Oc1c(Br)cc(Br)c2cccnc12	-1	-1	-2	-1	0
CCc1ccc2oc(C(=O)Nc3nonc3C)c(C)c2c1	1	0	11*	4	12*	DAX1 conf=7.8*;SF1 mutant ctr=3.6*
Cn1c(=NC(=O)C(C)(C)C)sc2cccc(F)c21	4.3*	-2	1	-1	1
Cc1ccccc1C(=O)Nc1ccc(Cl)cn1	3	-1	10	2	1
CN(C(=O)C1CCC(=O)N(Cc2cccc(F)c2)C1)C1CCCCC1 (stereo not drawn)	2	1	8	0	5.2*	DAX1 conf=4.0*;SF1 mutant ctr=2
O=C(Nc1ccccc1)OCCOc1ccccc1	3	-1	12*	2	1
COc1cccc(NC(=O)CSc2nc3c([nH]c4ccccc43)c(=O)n2C)c1	-1	0	5	6.4*	0
CCOC(=O)c1ccc(NC(=O)N2CCc3ccccc32)cc1	2	1	18*	5	4.8*	DAX1 conf=11*;SF1 mutant ctr=7.9*
Cc1ccc(-c2ccc(C(=O)NCc3ccccc3)o2)c2ccccc12	0	-2	-1	-2	-1
COC(=O)c1cc2c(c3c4cc(C)ccc4n(S(=O)(=O)c4ccc(OC)cc4)c13)C(=O)N(Cc1ccccc1)C2	nt	-1	1	0	-1
O=C(Nc1cccc(F)c1)c1ccc(-c2ccccc2C(F)(F)F)o1	nt	-2	0	-1	0
CCOC(=O)c1c(C)[nH]c(C(=O)COC(=O)C2CC2)c1C	0	-1	7	1	5.2*	DAX1 conf=3;SF1 mutant ctr=0
